# PMC8384837, “Expanding the binding specificity for RNA recognition by a PUF domain”
# Assays:
# Assay in all cases: yeast three-hybrid, YBZ-1, SC-Leu-His + 0.5 mM 3-AT, 4 days
# Settings in all cases: tags: N-Gal4 AD-HA kept; label: inside an RPR1-promoter hybrid RNA with tandem MS2 sites; ssRNA
# PUM1 PUF domain R8-FWR = PUM1 PUF domain R8-FWR (Homo sapiens, UniProt Q14671 828-1176, N1122F;Y1123W;Q1126R)
# Procedure, shortened: (§1)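 Pumilio-1 PUF domain libraries, randomized at the three base-contacting residues of each repeat, were co-expressed with matching RNA elements from a centromeric plasmid in strain YBZ-1, which carries a LexA–MS2 coat fusion and a HIS3 reporter. Transformants grew for four days on SC-Leu (input) or on SC-Leu-His + 0.5 mM 3-AT (selection), and the repeat regions were PCR-amplified and Illumina-sequenced. The interaction score is the log change in variant frequency from input to selection. That logarithm is base 2, with a pseudocount of 1 where a variant was absent.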
# PUM1 PUF domain R2-LWG = PUM1 PUF domain R2-LWG (Homo sapiens, UniProt Q14671 828-1176, N899L;Y900W;Q903G)
# Procedure, shortened: as §1
# PUM1 PUF domain R1-RVE = PUM1 PUF domain R1-RVE (Homo sapiens, UniProt Q14671 828-1176, S863R;R864V;Q867E)
# Procedure, shortened: as §1
# PUM1 PUF domain R1-NVR = PUM1 PUF domain R1-NVR (Homo sapiens, UniProt Q14671 828-1176, S863N;R864V;Q867R)
# Procedure, shortened: as §1
# PUM1 PUF domain R7-ECA = PUM1 PUF domain R7-ECA (Homo sapiens, UniProt Q14671 828-1176, S1079E;N1080C;E1083A)
# Procedure, shortened: as §1
# PUM1 PUF domain R7-RGR = PUM1 PUF domain R7-RGR (Homo sapiens, UniProt Q14671 828-1176, S1079R;N1080G;E1083R)
# Procedure, shortened: as §1
# PUM1 PUF domain R2-VWP = PUM1 PUF domain R2-VWP (Homo sapiens, UniProt Q14671 828-1176, N899V;Y900W;Q903P)
# Procedure, shortened: as §1
# PUM1 PUF domain R3-ARV = PUM1 PUF domain R3-ARV (Homo sapiens, UniProt Q14671 828-1176, C935A;Q939V)
# Procedure, shortened: as §1
# PUM1 PUF domain R3-VYG = PUM1 PUF domain R3-VYG (Homo sapiens, UniProt Q14671 828-1176, C935V;R936Y;Q939G)
# Procedure, shortened: as §1
# PUM1 PUF domain R3-MRR = PUM1 PUF domain R3-MRR (Homo sapiens, UniProt Q14671 828-1176, C935M;Q939R)
# Procedure, shortened: as §1
# PUM1 PUF domain R5-RQR = PUM1 PUF domain R5-RQR (Homo sapiens, UniProt Q14671 828-1176, C1007R;R1008Q;Q1011R)
# Procedure, shortened: as §1
# PUM1 PUF domain R5-AYM = PUM1 PUF domain R5-AYM (Homo sapiens, UniProt Q14671 828-1176, C1007A;R1008Y;Q1011M)
# Procedure, shortened: as §1
# PUM1 PUF domain R5-RFF = PUM1 PUF domain R5-RFF (Homo sapiens, UniProt Q14671 828-1176, C1007R;R1008F;Q1011F)
# Procedure, shortened: as §1
# PUM1 PUF domain R5-RRQ = PUM1 PUF domain R5-RRQ (Homo sapiens, UniProt Q14671 828-1176, C1007R)
# Procedure, shortened: as §1
# PUM1 PUF domain R4-WGK = PUM1 PUF domain R4-WGK (Homo sapiens, UniProt Q14671 828-1176, N971W;H972G;Q975K)
# Procedure, shortened: as §1
# PUM1 PUF domain R6-TWR = target: T1, PUM1 PUF domain R6-TWR (Homo sapiens, UniProt Q14671 828-1176, N1043T;Y1044W;Q1047R)
# T1 sequence: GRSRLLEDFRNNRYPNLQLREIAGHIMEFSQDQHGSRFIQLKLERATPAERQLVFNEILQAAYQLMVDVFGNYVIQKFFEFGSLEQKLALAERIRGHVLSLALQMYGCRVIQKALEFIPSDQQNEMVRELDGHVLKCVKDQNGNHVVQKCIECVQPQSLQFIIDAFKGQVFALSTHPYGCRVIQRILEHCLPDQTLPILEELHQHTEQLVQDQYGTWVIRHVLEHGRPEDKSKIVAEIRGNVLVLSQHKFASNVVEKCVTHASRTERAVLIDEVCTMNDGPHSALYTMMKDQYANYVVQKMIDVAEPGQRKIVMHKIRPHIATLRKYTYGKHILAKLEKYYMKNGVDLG
# Procedure, shortened: as §1
# PUM1 PUF domain R7-RFW = PUM1 PUF domain R7-RFW (Homo sapiens, UniProt Q14671 828-1176, S1079R;N1080F;E1083W)
# Procedure, shortened: as §1
# PUM1 PUF domain R5-QLV = PUM1 PUF domain R5-QLV (Homo sapiens, UniProt Q14671 828-1176, C1007Q;R1008L;Q1011V)
# Procedure, shortened: as §1
# PUM1 PUF domain R5-RKM = PUM1 PUF domain R5-RKM (Homo sapiens, UniProt Q14671 828-1176, C1007R;R1008K;Q1011M)
# Procedure, shortened: as §1
# PUM1 PUF domain R4-YRM = PUM1 PUF domain R4-YRM (Homo sapiens, UniProt Q14671 828-1176, N971Y;H972R;Q975M)
# Procedure, shortened: as §1
# PUM1 PUF domain R5-RQR, sequence (Q14671 828-1176 C1007R/R1008Q/Q1011R): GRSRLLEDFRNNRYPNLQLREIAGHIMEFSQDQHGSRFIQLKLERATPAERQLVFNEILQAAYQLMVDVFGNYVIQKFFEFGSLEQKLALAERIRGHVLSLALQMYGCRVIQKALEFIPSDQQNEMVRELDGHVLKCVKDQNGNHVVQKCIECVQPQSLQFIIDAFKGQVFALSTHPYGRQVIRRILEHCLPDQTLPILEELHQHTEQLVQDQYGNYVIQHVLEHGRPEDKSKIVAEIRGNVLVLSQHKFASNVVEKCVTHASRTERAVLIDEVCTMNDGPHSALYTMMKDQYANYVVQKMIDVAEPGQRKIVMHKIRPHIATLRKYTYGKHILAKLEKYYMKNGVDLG
# PUM1 PUF domain R1-RVE, sequence (Q14671 828-1176 S863R/R864V/Q867E): as the sequence (Q14671 828-1176 C1007R/R1008Q/Q1011R) above, with S36R, R37V, Q40E, R180C, Q181R, R184Q counted along it
# PUM1 PUF domain R7-ECA, sequence (Q14671 828-1176 S1079E/N1080C/E1083A): as the sequence (Q14671 828-1176 C1007R/R1008Q/Q1011R) above, with R180C, Q181R, R184Q, S252E, N253C, E256A counted along it
# PUM1 PUF domain R1-NVR, sequence (Q14671 828-1176 S863N/R864V/Q867R): as the sequence (Q14671 828-1176 C1007R/R1008Q/Q1011R) above, with S36N, R37V, Q40R, R180C, Q181R, R184Q counted along it
# PUM1 PUF domain R8-FWR, sequence (Q14671 828-1176 N1122F/Y1123W/Q1126R): as the sequence (Q14671 828-1176 C1007R/R1008Q/Q1011R) above, with R180C, Q181R, R184Q, N295F, Y296W, Q299R counted along it
# PUM1 PUF domain R3-ARV, sequence (Q14671 828-1176 C935A/Q939V): as the sequence (Q14671 828-1176 C1007R/R1008Q/Q1011R) above, with C108A, Q112V, R180C, Q181R, R184Q counted along it
# PUM1 PUF domain R5-RKM, sequence (Q14671 828-1176 C1007R/R1008K/Q1011M): as the sequence (Q14671 828-1176 C1007R/R1008Q/Q1011R) above, with Q181K, R184M counted along it
# PUM1 PUF domain R5-AYM, sequence (Q14671 828-1176 C1007A/R1008Y/Q1011M): as the sequence (Q14671 828-1176 C1007R/R1008Q/Q1011R) above, with R180A, Q181Y, R184M counted along it
# PUM1 PUF domain R4-YRM, sequence (Q14671 828-1176 N971Y/H972R/Q975M): as the sequence (Q14671 828-1176 C1007R/R1008Q/Q1011R) above, with N144Y, H145R, Q148M, R180C, Q181R, R184Q counted along it
# PUM1 PUF domain R2-VWP, sequence (Q14671 828-1176 N899V/Y900W/Q903P): as the sequence (Q14671 828-1176 C1007R/R1008Q/Q1011R) above, with N72V, Y73W, Q76P, R180C, Q181R, R184Q counted along it
sequence,measurement,setting,value
GGCUAGAACUAGUGGAUCCCCCGGCGCCCGGCGGCUCGAGCCCGGGUAAGCGUAAAUAGUCUGCAUGCCGCCGGGCGCCAUGCCUGCAGGUCGACUCUAGAAAACAUG,binding signal,PUM1 PUF domain R8-FWR,3.91 log2 enrichment (interaction score)
GGCUAGAACUAGUGGAUCCCCCGGCGCCCGGCGGCUCGAGCCCGGGUAAGUGUAAAGAGUCUGCAUGCCGCCGGGCGCCAUGCCUGCAGGUCGACUCUAGAAAACAUG,binding signal,PUM1 PUF domain R2-LWG,3.16 log2 enrichment (interaction score)
GGCUAGAACUAGUGGAUCCCCCGGCGCCCGGCGGCUCGAGCCCGGGUAAGUGUAAAUCGUCUGCAUGCCGCCGGGCGCCAUGCCUGCAGGUCGACUCUAGAAAACAUG,binding signal,PUM1 PUF domain R1-RVE,2.37 log2 enrichment (interaction score)
same,binding signal,PUM1 PUF domain R1-NVR,5.44 log2 enrichment (interaction score)
GGCUAGAACUAGUGGAUCCCCCGGCGCCCGGCGGCUCGAGCCCGGGUAAGUGUAAAUGGUCUGCAUGCCGCCGGGCGCCAUGCCUGCAGGUCGACUCUAGAAAACAUG,binding signal,PUM1 PUF domain R1-RVE,1.35 log2 enrichment (interaction score)
GGCUAGAACUAGUGGAUCCCCCGGCGCCCGGCGGCUCGAGCCCGGGUAAGUUUAAAUAGUCUGCAUGCCGCCGGGCGCCAUGCCUGCAGGUCGACUCUAGAAAACAUG,binding signal,PUM1 PUF domain R7-ECA,3.96 log2 enrichment (interaction score)
same,binding signal,PUM1 PUF domain R7-RGR,6.1 log2 enrichment (interaction score)
GGCUAGAACUAGUGGAUCCCCCGGCGCCCGGCGGCUCGAGCCCGGGUAAGUGUAAAAAGUCUGCAUGCCGCCGGGCGCCAUGCCUGCAGGUCGACUCUAGAAAACAUG,binding signal,PUM1 PUF domain R2-VWP,4.15 log2 enrichment (interaction score)
same,binding signal,PUM1 PUF domain R2-LWG,8 log2 enrichment (interaction score)
GGCUAGAACUAGUGGAUCCCCCGGCGCCCGGCGGCUCGAGCCCGGGUAAGUGUAAUUAGUCUGCAUGCCGCCGGGCGCCAUGCCUGCAGGUCGACUCUAGAAAACAUG,binding signal,PUM1 PUF domain R3-ARV,1.96 log2 enrichment (interaction score)
same,binding signal,PUM1 PUF domain R3-VYG,2.46 log2 enrichment (interaction score)
same,binding signal,PUM1 PUF domain R3-MRR,3.08 log2 enrichment (interaction score)
GGCUAGAACUAGUGGAUCCCCCGGCGCCCGGCGGCUCGAGCCCGGGUAAGUGUCAAUAGUCUGCAUGCCGCCGGGCGCCAUGCCUGCAGGUCGACUCUAGAAAACAUG,binding signal,PUM1 PUF domain R5-RQR,4.51 log2 enrichment (interaction score)
same,binding signal,PUM1 PUF domain R5-AYM,2.95 log2 enrichment (interaction score)
same,binding signal,PUM1 PUF domain R5-RFF,2.99 log2 enrichment (interaction score)
same,binding signal,PUM1 PUF domain R5-RRQ,4.75 log2 enrichment (interaction score)
GGCUAGAACUAGUGGAUCCCCCGGCGCCCGGCGGCUCGAGCCCGGGUAAGUGUACAUAGUCUGCAUGCCGCCGGGCGCCAUGCCUGCAGGUCGACUCUAGAAAACAUG,binding signal,PUM1 PUF domain R4-WGK,3.57 log2 enrichment (interaction score)
GGCUAGAACUAGUGGAUCCCCCGGCGCCCGGCGGCUCGAGCCCGGGUAAGUGUUAAUAGUCUGCAUGCCGCCGGGCGCCAUGCCUGCAGGUCGACUCUAGAAAACAUG,binding signal,PUM1 PUF domain R5-RQR,4.81 log2 enrichment (interaction score)
GGCUAGAACUAGUGGAUCCCCCGGCGCCCGGCGGCUCGAGCCCGGGUAAGUGCAAAUAGUCUGCAUGCCGCCGGGCGCCAUGCCUGCAGGUCGACUCUAGAAAACAUG,binding signal,PUM1 PUF domain R6-TWR,5.67 log2 enrichment (interaction score)
GGCUAGAACUAGUGGAUCCCCCGGCGCCCGGCGGCUCGAGCCCGGGUAAGUGUAAAUUGUCUGCAUGCCGCCGGGCGCCAUGCCUGCAGGUCGACUCUAGAAAACAUG,binding signal,PUM1 PUF domain R1-RVE,2.57 log2 enrichment (interaction score)
same,binding signal,PUM1 PUF domain R1-NVR,3.93 log2 enrichment (interaction score)
GGCUAGAACUAGUGGAUCCCCCGGCGCCCGGCGGCUCGAGCCCGGGUAAGUGUAAGUAGUCUGCAUGCCGCCGGGCGCCAUGCCUGCAGGUCGACUCUAGAAAACAUG,binding signal,PUM1 PUF domain R3-VYG,1.12 log2 enrichment (interaction score)
same,binding signal,PUM1 PUF domain R3-MRR,4.82 log2 enrichment (interaction score)
GGCUAGAACUAGUGGAUCCCCCGGCGCCCGGCGGCUCGAGCCCGGGUAAGUAUAAAUAGUCUGCAUGCCGCCGGGCGCCAUGCCUGCAGGUCGACUCUAGAAAACAUG,binding signal,PUM1 PUF domain R7-RFW,2.69 log2 enrichment (interaction score)
GGCUAGAACUAGUGGAUCCCCCGGCGCCCGGCGGCUCGAGCCCGGGUAAGUGUGAAUAGUCUGCAUGCCGCCGGGCGCCAUGCCUGCAGGUCGACUCUAGAAAACAUG,binding signal,PUM1 PUF domain R5-QLV,2.52 log2 enrichment (interaction score)
same,binding signal,PUM1 PUF domain R5-RRQ,1.79 log2 enrichment (interaction score)
GGCUAGAACUAGUGGAUCCCCCGGCGCCCGGCGGCUCGAGCCCGGGUAAGUGUAACUAGUCUGCAUGCCGCCGGGCGCCAUGCCUGCAGGUCGACUCUAGAAAACAUG,binding signal,PUM1 PUF domain R3-MRR,0.49 log2 enrichment (interaction score)
GGCUAGAACUAGUGGAUCCCCCGGCGCCCGGCGGCUCGAGCCCGGGUAAGUGUAUAUAGUCUGCAUGCCGCCGGGCGCCAUGCCUGCAGGUCGACUCUAGAAAACAUG,binding signal,PUM1 PUF domain R4-WGK,3.03 log2 enrichment (interaction score)
GGCUAGAACUAGUGGAUCCCCCGGCGCCCGGCGGCUCGAGCCCGGGUAAGUGUAAAUAGUCUGCAUGCCGCCGGGCGCCAUGCCUGCAGGUCGACUCUAGAAAACAUG,binding signal,PUM1 PUF domain R5-RQR,1 log2 enrichment (interaction score)
same,binding signal,PUM1 PUF domain R5-RKM,2.32 log2 enrichment (interaction score)
same,binding signal,PUM1 PUF domain R4-YRM,2.31 log2 enrichment (interaction score)
same,binding signal,PUM1 PUF domain R8-FWR,3.71 log2 enrichment (interaction score)
same,binding signal,PUM1 PUF domain R3-ARV,3.82 log2 enrichment (interaction score)
same,binding signal,PUM1 PUF domain R5-RFF,1.95 log2 enrichment (interaction score)
same,binding signal,PUM1 PUF domain R4-WGK,1.16 log2 enrichment (interaction score)
same,binding signal,PUM1 PUF domain R2-LWG,1.91 log2 enrichment (interaction score)
same,binding signal,PUM1 PUF domain R3-VYG,3.51 log2 enrichment (interaction score)
same,binding signal,PUM1 PUF domain R5-RRQ,3.35 log2 enrichment (interaction score)
same,binding signal,PUM1 PUF domain R6-TWR,7.84 log2 enrichment (interaction score)
same,binding signal,PUM1 PUF domain R3-MRR,0.71 log2 enrichment (interaction score)
GGCUAGAACUAGUGGAUCCCCCGGCGCCCGGCGGCUCGAGCCCGGGUAAGUCUAAAUAGUCUGCAUGCCGCCGGGCGCCAUGCCUGCAGGUCGACUCUAGAAAACAUG,binding signal,PUM1 PUF domain R7-ECA,1.26 log2 enrichment (interaction score)
same,binding signal,PUM1 PUF domain R7-RFW,5.36 log2 enrichment (interaction score)
same,binding signal,PUM1 PUF domain R7-RGR,5.01 log2 enrichment (interaction score)
